Reference: PubChem BioAssay AID1159580 (chemical genetic matrix, 2015)
Several values for one entry are separate records, joined by “and”; a condition that tells them apart may be missing. Identical values can stand only once. About 2,000 (36%) of roughly 5,500 compounds were called active. Roughly 18% stayed inconclusive and do not appear here. Rule as the data show it: active = normalized growth mostly below about 0.91 (no sharp cut-off); inconclusive = no clear call, values can overlap the other calls; inactive = mostly above about 0.92. The list shows a part of the results.

Assay: chemical genetic growth profiling, strain panel (AID 1159580);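 also: tested at 20 µM; growth read once vehicle control cultures reached saturation at 30 °C; 1 = growth at the plate median or of vehicle wells; lower values mean less growth of the strain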
Details: S. cerevisiae deletion strains, growth OD

Measured: normalized growth

CCCCC1=NC2(CCCC2)C(=O)N1Cc1ccc(-c2ccccc2-c2nn[nH]n2)cc1
inactive: locus YAL013W, strain DEP1, active compounds read low 0.984 | locus YAL021C, strain ccr4, active compounds read low 1.01 | locus YAL026C, strain drs2, active compounds read low 1.01 | locus YAL030W, strain snc1, active compounds read low 1.02 | locus YBL061C, strain skt5, active compounds read low 1.02 | locus YBR009C, strain hhf1, active compounds read low 1.01 | locus YBR021W, strain FUR4, active compounds read low 0.985 | locus YBR023C, strain chs3, active compounds read low 1.01 | locus YBR171W, strain sec66, active compounds read low 1.02 | locus YBR229C, strain ROT2, active compounds read low 0.938 | locus YBR231C, strain swc5, active compounds read low 1.03 | locus YBR279W, strain paf1, active compounds read low 1.01 | locus YCL011C, strain gbp2, active compounds read low 1.03 | locus YCL016C, strain dcc1, active compounds read low 1.01 | locus YCL029C, strain bik1, active compounds read low 0.993 | locus YCL069W, strain vba3, active compounds read low 1.02 | locus YCR088W, strain abp1, active compounds read low 1.02 | locus YDL005C, strain med2, active compounds read low 1.03 | locus YDL035C, strain GPR1, active compounds read low 0.974 | locus YDL040C, strain nat1, active compounds read low 1.02 | locus YDL074C, strain BRE1, active compounds read low 1 | locus YDL101C, strain DUN1, active compounds read low 0.99 | locus YDL134C, strain PPH21, active compounds read low 0.988 | locus YDL185W, strain tfp1, active compounds read low 0.987 | locus YDL192W, strain arf1, active compounds read low 0.985 | locus YDR001C, strain nth1, active compounds read low 1 | locus YDR069C, strain doa4, active compounds read low 1.02 | locus YDR101C, strain arx1, active compounds read low 0.998 | locus YDR137W, strain rgp1, active compounds read low 1.01 | locus YDR150W, strain NUM1, active compounds read low 0.97 | locus YDR159W, strain sac3, active compounds read low 1.02 | locus YDR162C, strain NBP2, active compounds read low 0.982 | locus YDR195W, strain ref2 1.02 | locus YDR297W, strain sur2, active compounds read low 1.02 | locus YDR318W, strain mcm21, active compounds read low 1 | locus YDR334W, strain swr1, active compounds read low 1.02 | locus YDR335W, strain msn5, active compounds read low 1 | locus YDR388W, active compounds read low 0.999 | locus YDR392W, strain spt3, active compounds read low 1.01 | locus YDR502C, strain sam2, active compounds read low 0.982 | locus YEL003W, strain gim4, active compounds read low 1.01 | locus YEL037C, strain rad23, active compounds read low 1.02 | locus YEL061C, strain CIN8 (second series), active compounds read low 1.03 | locus YEL061C, strain CIN8, active compounds read low 0.979 | locus YER015W, strain faa2, active compounds read low 1.02 | locus YER016W, strain bim1, active compounds read low 1.01 | locus YER110C, active compounds read low 0.977 | locus YER111C, strain swi4, active compounds read low 1 | locus YER155C, strain BEM2 (second series), active compounds read low 1.05 | locus YER155C, strain BEM2, active compounds read low 1.01 | locus YER167W, strain BCK2, active compounds read low 0.976 | locus YFR010W, strain ubp6, active compounds read low 1.02 | locus YGL078C, strain dbp3, active compounds read low 0.969 | locus YGL086W, strain mad1, active compounds read low 0.988 | locus YGL167C, strain pmr1, active compounds read low 1.02 | locus YGL173C, strain kem1, active compounds read low 1.02 | locus YGL227W, strain vid30, active compounds read low 1.01 | locus YGL240W, strain doc1, active compounds read low 0.993 | locus YGL248W, strain PDE1, active compounds read low 0.979 | locus YGL253W, strain hxk2, active compounds read low 1.01 | locus YGR078C, strain PAC10, active compounds read low 1.02 | locus YGR135W, strain pre9, active compounds read low 1.02 | locus YGR229C, strain SMI1, active compounds read low 1.01 | locus YGR252W, strain gcn5, active compounds read low 0.931 | locus YHR013C, strain ard1, active compounds read low 1.01 | locus YHR027C, strain rpn1, active compounds read low 1.01 | locus YHR030C, strain SLT2, active compounds read low 0.994 and 0.967 | locus YHR079C, strain IRE1 (second series), active compounds read low 0.989 | locus YHR079C, strain IRE1, active compounds read low 0.973 | locus YHR094C, strain hxt1, active compounds read low 0.992 | locus YHR129C, strain ARP1, active compounds read low 1 | locus YHR142W, strain chs7, active compounds read low 1.01 | locus YHR200W, strain rpn10, active compounds read low 0.99 | locus YIL066C, strain RNR3, active compounds read low 0.974 | locus YIL073C, strain SPO22, active compounds read low 1.01 | locus YIL125W, strain kgd1, active compounds read low 0.966 | locus YIR030C, strain dcg1, active compounds read low 0.978 | locus YJL092W, strain hpr5, active compounds read low 1.01 | locus YJL095W, strain BCK1 (second series), active compounds read low 1.02 | locus YJL095W, strain BCK1, active compounds read low 1.06 and 1.01 | locus YJL115W, strain asf1, active compounds read low 0.999 | locus YJL129C, strain trk1, active compounds read low 1.01 | locus YJL134W, strain LCB3, active compounds read low 0.98 | locus YJL154C, strain vps35, active compounds read low 1.01 | locus YJL164C, strain tpk1, active compounds read low 0.997 | locus YJL166W, strain qcr8, active compounds read low 1.03 | locus YJL168C, strain set2, active compounds read low 0.993 | locus YJL187C, strain SWE1 (second series), active compounds read low 1.01 | locus YJR043C, strain POL32, active compounds read low 1.02 | locus YJR066W, strain TOR1, active compounds read low 0.953 | locus YJR075W, strain HOC1, active compounds read low 1.01
